Only some compounds are listed: those with a hit (about 2.6% of all), similar ones and a draw of the others.
HIF-2a block – HIF-2a inhibition; inhibition, % at 18.8 µM; AID 624352; 0.72% of 360,000 active; 786-0 RCC cells HIF-2a reporter, luciferase luminescence, overnight;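 active = inhibition of the luminescence signal of 40% or more relative to plate controls, in a single-dose primary screen at 18.75 µM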
Peg3 prom inh – Peg3 promoter activity inhibition. 1.7% of 360,000 active. AID 588405. inhibition, % at 20 µM. HeLa PEG-Prom luciferase reporter, luminescence, overnight;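 active = inhibition of at least 50% at 20 µM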
CF NFkB block – inhibitors of cystic fibrosis induced NF-kB; KKLEB NF-kB-GFP reporter, PAF-induced, GFP fluorescence overnight; inhibition, % at 5 µM; 0.86% of 360,000 active; AID 588850;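 active = at least 50% inhibition at 5 µM, scaled per plate between neutral and stimulator controls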;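 also: PAF is a Pseudomonas aeruginosa culture filtrate used as stimulus; plate controls were PAF-stimulated DMSO wells for no effect and unstimulated DMSO wells for full effect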
KKLEB tox – reduces viability of KKLEB cystic fibrosis airway cells; KKLEB CF airway cells viability, ATPlite luminescence, overnight; hits give low values; cells stimulated with P. aeruginosa culture filtrate; activity change (cytotoxicity), % at 5 µM; 0.36% of 360,000 active;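 active = corrected activity change at or below -50% at 5 µM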
Shn3 inh set2 – reduces Shn3 3'UTR luciferase signal in osteoblasts. inhibition, % at 12.5 µM. 0.52% of 360,000 active. Clone20 osteoblast Shn3 3'UTR firefly luciferase, 24 h. AID 588674;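 active = mean inhibition of at least 75% with every replicate also reaching 75%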;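 also: 0% = median of neutral control wells and 100% = pilot-screen positive control compound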
An asterisk follows results filed as active; ? = inconclusive; · = not tested or not shown.

SMILES	HIF-2a block	Peg3 prom inh	CF NFkB block	KKLEB tox	Shn3 inh set2
CCN(CC)CCNc1ncnc2c1sc1nc(N3CCCC3)c3c(c12)CC(C)(C)OC3	30	79*	25	-23	-44
CCC(C)Sc1nc2c(c(=O)[nH]1)C(c1cccs1)C1=C(CCCC1=O)N2 (stereo unspecified)	24	55*	21	0	-3
COc1ccc(-c2coc3c(C(=O)NCc4ccc(OC)c(OC)c4)cccc23)c(C)c1	17	9	19	-15	90*
CCN1CCN(CCCNC(=O)c2ccc(/C=C3/Oc4ccccc4N(Cc4cccc(C)c4)C3=O)cc2)CC1	4	75*	20	-40	3
Cc1cc(C)nc(/N=C(\N)Nc2ccc(-c3ccccc3)cc2)n1	-44	45	2	-4	92*
CCOC(=O)c1c(NC(=O)CNC2CCCCC2)sc(C)c1C	22	90*	23	-8	-5
O=c1c(Br)ccc(Br)cc1Br	89*	95*	91*	-94*	97*
C=CCC[C@H](Cc1ccc(F)cc1)C(=O)OC[C@@H](Cc1c[nH]c2ccccc12)NC(=O)[C@H](CC=C)CC(=O)N(CCO)Cc1ccccc1	-10	64*	14	-12	?
Cc1cc(Br)ccc1SCC(=O)OCC(O)=C(C#N)c1nc2ccccc2[nH]1	-3	66*	-8	-14	-13
CC(=O)N1c2ccc(S(=O)(=O)N3CCC(C(=O)Nc4cccc(C(F)(F)F)c4)CC3)cc2CC1C (stereo unspecified)	15	8	1	-11	93*
COC(=O)c1cn(C(=O)OC)c2ccccc12	14	-1	-18	1	-10
C[N+]1([O-])[C@@H]2Cc3cc4c(cc3[C@@H]1Cc1cc3c(cc12)OCO3)OCO4 (stereo partly specified)	-12	-22	3	-10	12
Cn1nc(C(=O)Nc2ccc(Cl)c(S(=O)(=O)N3CCOCC3)c2)c2ccccc2c1=O	4	53*	20	-12	-2
CC(=O)Nc1ccc(C(=O)Nc2nc(-c3ccccn3)cs2)cc1	-75	-27	16	-10	-22
Cc1nn(C)c(=O)n1N(C)c1ncc(C(F)(F)F)cc1Cl	14	67*	-4	-25	-32
Cc1ccc2c(c1C)-c1c(ccc(C)c1C)C(=O)C2=O	66*	95*	86*	-53*	54
CCOC(=O)C(CSCC(=O)c1ccc(Cl)cc1Cl)NC(=O)OC(C)(C)C (stereo unspecified)	13	6	13	4	-10
CN(C)C(=S)SCC(=O)Nc1ccc(Cl)cc1Cl	-118	-108	-10	-12	-15
O=c1cc(CSc2ccc(Cl)cc2)nc(-c2ccccn2)[nH]1	-8	91*	4	10	63
Cc1cc(NC(=O)c2noc3c2CCCC3)n(-c2ccccc2)n1	-20	11	-1	-4	3
O=C(OCC(=O)N1CCN(S(=O)(=O)c2ccc(Cl)cc2)CC1)C1CC1	21	10	15	-5	12
CCN(CC)c1ccc2cc(C(C)=O)c(=O)oc2c1	-119	-90	9	-8	11
COc1ccc(-c2nc(-c3ccccn3)nc(N3CCN(C)CC3)c2C#N)cc1	4	0	2	-1	12
Cn1c(=O)c2cc(NC(=S)NC3CCCCC3)ccc2n1C/C=C/c1ccccc1	-77	-10	12	17	-3
CCOCCCN(C(=O)Cn1nnc(-c2ccc(C)o2)n1)C(C(=O)NC1CCCC1)c1ccco1 (stereo unspecified)	19	-3	-8	-3	0
SMILES	HIF-2a block	Peg3 prom inh	CF NFkB block	KKLEB tox	Shn3 inh set2
COc1ccc(C=CC(=O)c2ccc(OC)c(OC)c2O)cc1OC	-1	-1	-54	-1	6
CC(=O)CC1N(S(=O)(=O)c2ccc(C)cc2)c2ccccc2N1S(=O)(=O)c1ccc(C)cc1	12	·	·	·	·
O=Nc1c(O)c2ccccc2c2ccccc12	24	96*	89*	-88*	79
CCOc1cc2[nH]c(=S)n(CCc3ccc(OC)c(OC)c3)c(=O)c2cc1OCC	13	64*	2	-4	39
Cc1ccnc(NS(=O)(=O)c2ccc(NC(=O)c3ccc([N+](=O)[O-])s3)cc2)n1	10	22	15	3	12
CC(=O)C1=C(C)NC(SCC(=O)c2ccc(Cl)c(Cl)c2)=C(C#N)C1c1ccco1 (stereo unspecified)	-7	13	-12	0	3
COC(=O)c1cnn(-c2nc(OC)cc(OC)n2)c1C	2	-5	-26	16	-13
O=C(/C=C/Nc1ccccc1F)c1cccs1	-25	-43	-6	-28	-64
CC(=O)N1c2ccc(S(=O)(=O)N3CCC(C(=O)N4CCN(c5cc(Cl)ccc5C)CC4)CC3)cc2CC1C (stereo unspecified)	16	11	23	-3	89*
O=C(c1ccccc1)c1ccccc1N1C(=O)C=CC1=O	25	104*	78*	-9	93*
O=C(Nc1ccc(Cn2cccn2)cc1)c1ccc(COc2ccc(Br)cc2)cc1	7	17	-3	7	2
C=CCn1c(SC(F)F)nc2scc(-c3ccco3)c2c1=O	-8	74*	4	4	-24
CCCCN(C)c1c(C)nc2ccc(C(=O)NCc3ccc4c(c3)OCO4)cn12	9	22	13	-4	7
COc1ccc(/C=C\C(=O)O[C@@H]2C(O)C(O[C@@H]3OC(C)[C@H](O[C@@H]4OCC(O[C@H]5O[C@H](CO)[C@@H](O)C(O)C5O)C(O)C4O)C(O)C3O)[C@H](OC(=O)[C@]34CCC(C)(C)C[C@@H]3C3=CCC5[C@@]6(C)CC(O)C(O[C@@H]7OC(CO)C(O)[C@H](O)[C@H]7O)[C@@](C)(C(=O)O)C6CC[C@@]5(C)[C@]3(CO)CC4)O[C@H]2C)cc1 (stereo partly specified)	34	51*	-58	8	-1
CC1CCC2C(=O)N(c3ccc(Cc4ccncc4)cc3)C(=O)C2C1 (stereo unspecified)	8	10	10	-1	87*
Cc1cc(C(=O)CN2C(=O)NC3(CCC(C)CC3)C2=O)c(C)n1C (stereo unspecified)	5	-2	0	0	5
COc1ccc(-n2nnnc2-c2cnc(N3CCCC3)nc2C(F)(F)F)cc1	31	34	4	-10	87*
Nc1nc2ccc(OC(F)(F)F)cc2s1	-184	-169	12	-56*	-52
COc1cc(/C=C/C(=O)NC(C)(C)C)ccc1OCc1ccccc1	6	10	-4	4	34
O=[N+]([O-])c1cccc2cnccc12	10	-6	6	-9	26
Cn1cnc([N+](=O)[O-])c1Sc1nc(N)nc2c1ncn2C1CC(O)C(CO)O1 (stereo unspecified)	23	50*	2	9	-18
COc1ccccc1C(=O)NCCC(=O)Nc1nc2ccccc2[nH]1	-17	-30	28	-4	-39
COc1ccc2ccccc2c1/C=N/NC(=S)Nc1cc(S(=O)(=O)N2CCOCC2)ccc1N1CCOCC1	25	17	6	1	15
COc1cc(OC)c(OC)cc1/C=N/Nc1ncnc2c1[nH]c1ccccc12	5	89*	30	-29	-3

Screening results (PubChem BioAssay)
